In doi:10.1101/2025.02.07.636106:

molecular target: EEA1 (UniProt Q15075); experiment: cross-linking mass spectrometry; conditions: DMTMM
Sequence (Q15075 whole entry): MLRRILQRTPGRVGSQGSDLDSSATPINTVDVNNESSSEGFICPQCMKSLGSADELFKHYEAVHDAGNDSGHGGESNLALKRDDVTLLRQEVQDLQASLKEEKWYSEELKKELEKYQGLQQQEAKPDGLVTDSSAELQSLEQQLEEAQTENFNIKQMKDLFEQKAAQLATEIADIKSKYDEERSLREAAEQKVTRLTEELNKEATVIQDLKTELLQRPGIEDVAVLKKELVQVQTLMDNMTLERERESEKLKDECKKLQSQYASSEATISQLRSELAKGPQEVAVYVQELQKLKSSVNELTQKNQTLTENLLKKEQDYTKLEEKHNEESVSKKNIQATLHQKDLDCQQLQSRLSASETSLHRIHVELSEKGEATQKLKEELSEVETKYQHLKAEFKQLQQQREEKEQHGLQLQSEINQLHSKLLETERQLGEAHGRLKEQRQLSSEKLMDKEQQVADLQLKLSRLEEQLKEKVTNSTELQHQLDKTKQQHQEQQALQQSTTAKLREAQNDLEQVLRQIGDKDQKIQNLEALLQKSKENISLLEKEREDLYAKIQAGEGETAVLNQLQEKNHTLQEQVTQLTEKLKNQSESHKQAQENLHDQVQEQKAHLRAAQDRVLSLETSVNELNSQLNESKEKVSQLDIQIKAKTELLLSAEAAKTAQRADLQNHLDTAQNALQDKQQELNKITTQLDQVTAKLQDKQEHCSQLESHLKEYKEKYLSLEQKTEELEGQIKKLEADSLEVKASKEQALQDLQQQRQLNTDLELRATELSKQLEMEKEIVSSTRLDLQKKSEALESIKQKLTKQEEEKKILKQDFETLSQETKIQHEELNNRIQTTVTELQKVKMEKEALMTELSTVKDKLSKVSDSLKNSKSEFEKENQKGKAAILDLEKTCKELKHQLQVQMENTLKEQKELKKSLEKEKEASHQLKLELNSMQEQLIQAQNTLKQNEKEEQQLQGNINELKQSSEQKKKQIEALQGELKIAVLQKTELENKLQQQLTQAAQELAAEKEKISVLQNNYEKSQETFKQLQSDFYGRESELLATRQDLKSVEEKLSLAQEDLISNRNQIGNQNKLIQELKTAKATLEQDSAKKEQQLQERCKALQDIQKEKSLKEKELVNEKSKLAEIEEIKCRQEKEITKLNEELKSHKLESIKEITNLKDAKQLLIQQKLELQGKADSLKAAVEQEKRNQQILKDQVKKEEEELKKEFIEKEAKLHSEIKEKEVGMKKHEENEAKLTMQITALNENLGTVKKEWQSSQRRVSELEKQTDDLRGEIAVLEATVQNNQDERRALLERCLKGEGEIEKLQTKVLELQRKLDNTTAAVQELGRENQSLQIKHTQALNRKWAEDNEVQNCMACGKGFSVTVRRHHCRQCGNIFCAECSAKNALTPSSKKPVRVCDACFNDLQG

Chain of RAB9A, P51151 (P51151 whole entry): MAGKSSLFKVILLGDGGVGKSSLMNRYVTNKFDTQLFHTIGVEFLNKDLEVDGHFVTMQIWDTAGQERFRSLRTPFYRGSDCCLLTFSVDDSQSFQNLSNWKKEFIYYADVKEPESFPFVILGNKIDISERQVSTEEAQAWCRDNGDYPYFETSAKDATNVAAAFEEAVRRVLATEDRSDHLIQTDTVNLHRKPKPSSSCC
Chain of ACADL, P28330 (P28330 whole entry): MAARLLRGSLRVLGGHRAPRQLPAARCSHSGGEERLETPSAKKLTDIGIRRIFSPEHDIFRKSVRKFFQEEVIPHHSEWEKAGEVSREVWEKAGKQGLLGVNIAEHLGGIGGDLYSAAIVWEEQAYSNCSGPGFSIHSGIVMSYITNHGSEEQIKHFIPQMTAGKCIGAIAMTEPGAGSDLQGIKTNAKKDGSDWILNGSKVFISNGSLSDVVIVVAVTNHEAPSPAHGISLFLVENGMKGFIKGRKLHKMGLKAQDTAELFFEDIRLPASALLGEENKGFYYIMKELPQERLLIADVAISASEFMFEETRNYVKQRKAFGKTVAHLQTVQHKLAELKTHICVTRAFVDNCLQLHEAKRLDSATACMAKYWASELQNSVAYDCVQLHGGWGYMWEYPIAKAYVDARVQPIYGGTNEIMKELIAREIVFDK
Chain of ZNF638, Q14966 (Q14966 whole entry): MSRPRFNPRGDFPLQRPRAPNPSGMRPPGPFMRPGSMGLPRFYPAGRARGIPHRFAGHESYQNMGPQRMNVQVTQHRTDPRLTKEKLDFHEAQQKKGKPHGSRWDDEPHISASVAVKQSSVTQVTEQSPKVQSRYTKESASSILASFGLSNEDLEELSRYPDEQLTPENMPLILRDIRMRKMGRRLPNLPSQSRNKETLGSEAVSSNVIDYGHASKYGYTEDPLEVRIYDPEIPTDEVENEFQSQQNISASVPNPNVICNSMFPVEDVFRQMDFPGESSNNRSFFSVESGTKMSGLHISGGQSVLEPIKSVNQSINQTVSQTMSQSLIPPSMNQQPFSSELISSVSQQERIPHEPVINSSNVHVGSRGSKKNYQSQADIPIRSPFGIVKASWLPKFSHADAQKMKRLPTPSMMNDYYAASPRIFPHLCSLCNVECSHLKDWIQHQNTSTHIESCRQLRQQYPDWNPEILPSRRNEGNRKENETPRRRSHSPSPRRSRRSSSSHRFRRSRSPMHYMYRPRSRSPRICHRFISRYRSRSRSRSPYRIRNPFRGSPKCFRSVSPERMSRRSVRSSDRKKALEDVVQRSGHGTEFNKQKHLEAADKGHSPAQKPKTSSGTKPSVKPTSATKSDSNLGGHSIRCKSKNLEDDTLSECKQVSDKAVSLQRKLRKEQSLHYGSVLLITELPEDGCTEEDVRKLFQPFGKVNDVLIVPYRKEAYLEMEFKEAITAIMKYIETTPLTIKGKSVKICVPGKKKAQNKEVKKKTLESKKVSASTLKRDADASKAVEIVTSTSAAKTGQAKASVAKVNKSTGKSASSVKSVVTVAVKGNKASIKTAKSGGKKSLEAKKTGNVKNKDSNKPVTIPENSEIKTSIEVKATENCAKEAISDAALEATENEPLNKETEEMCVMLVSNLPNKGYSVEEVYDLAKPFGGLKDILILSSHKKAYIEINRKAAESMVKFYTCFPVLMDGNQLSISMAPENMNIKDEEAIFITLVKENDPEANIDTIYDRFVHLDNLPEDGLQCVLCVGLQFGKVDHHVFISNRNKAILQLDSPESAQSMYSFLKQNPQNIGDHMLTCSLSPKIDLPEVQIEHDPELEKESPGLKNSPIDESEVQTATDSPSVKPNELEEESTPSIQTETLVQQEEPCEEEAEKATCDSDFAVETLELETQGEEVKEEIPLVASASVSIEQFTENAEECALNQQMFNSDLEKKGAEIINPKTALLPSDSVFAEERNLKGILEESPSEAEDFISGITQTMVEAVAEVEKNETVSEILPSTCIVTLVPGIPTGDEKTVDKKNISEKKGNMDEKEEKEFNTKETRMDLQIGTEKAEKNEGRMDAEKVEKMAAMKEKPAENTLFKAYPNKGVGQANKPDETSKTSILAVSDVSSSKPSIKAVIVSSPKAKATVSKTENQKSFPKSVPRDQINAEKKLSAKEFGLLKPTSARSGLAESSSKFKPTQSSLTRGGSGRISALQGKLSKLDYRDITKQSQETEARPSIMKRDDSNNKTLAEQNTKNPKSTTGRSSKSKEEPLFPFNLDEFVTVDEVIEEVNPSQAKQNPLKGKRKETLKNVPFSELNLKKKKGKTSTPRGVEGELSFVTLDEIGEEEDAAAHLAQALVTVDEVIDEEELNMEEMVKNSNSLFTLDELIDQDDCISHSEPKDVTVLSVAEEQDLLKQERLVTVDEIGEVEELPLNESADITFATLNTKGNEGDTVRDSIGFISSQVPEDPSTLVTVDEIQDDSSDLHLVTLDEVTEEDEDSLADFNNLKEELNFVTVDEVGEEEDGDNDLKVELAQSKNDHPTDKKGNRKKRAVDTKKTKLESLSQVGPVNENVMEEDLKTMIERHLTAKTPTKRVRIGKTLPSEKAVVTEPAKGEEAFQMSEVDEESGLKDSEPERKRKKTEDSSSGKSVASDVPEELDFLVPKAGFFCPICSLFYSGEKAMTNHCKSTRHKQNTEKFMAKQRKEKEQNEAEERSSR
Chain of TPM4, P67936 (P67936 whole entry): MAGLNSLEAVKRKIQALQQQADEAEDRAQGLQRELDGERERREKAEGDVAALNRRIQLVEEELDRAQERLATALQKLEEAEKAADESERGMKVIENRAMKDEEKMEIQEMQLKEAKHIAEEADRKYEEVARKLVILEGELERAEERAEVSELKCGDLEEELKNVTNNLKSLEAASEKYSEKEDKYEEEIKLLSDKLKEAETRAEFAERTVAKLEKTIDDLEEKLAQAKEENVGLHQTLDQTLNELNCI

Substance | cross-linked residues
ZNF638, Q14966 | K951 - E91
NEB, P20929 | K8264 - E1248
ACADL, P28330 | K92 - D1321
DMD, P11532 | E2453 - K227

same assay, conditions: DSSO

Substance | cross-linked residues
TPM4, P67936 | K215 - K370
ROCK2, O75116 | K780 - K303
RAB9A, P51151 | K4 - K1340
DST, Q03001 | K3770 - K995
